From PubChem BioAssay (EPA / NIEHS)
Where “and” joins values, the source holds several entries; their conditions need not be identical. Equal values may be shown once. Some structures have more than one record in an assay (separate samples or runs), and their calls can disagree. Calls of active or inactive are those of the source. Rule for the calls: active = hit-call score of the fitted dose curve at least 0.9, where 1 is the maximum; inactive = score below 0.9.

Experiments:
[1] = read-out: Urokinase-type plasminogen activator receptor (uPAR), PLAUR (gene 5329); assay: BSK_4H_uPAR: BioMAP Diversity Plus: 4H Assay for Urokinase-type plasminogen activator receptor (uPAR) Biomarker Activity (AID 2283030); settings: primary human endothelial cells (HUVEC); actives raise or lower the signal
Method in brief: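 Primary human umbilical vein endothelial cells were exposed to chemical for 24 h before cell-surface uPAR was quantified by ELISA. Activity was fitted bidirectionally against the DMSO negative control baseline.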

[2] = read-out: Vascular endothelial growth factor receptor 2 (Homo sapiens) (UniProt P35968); assay: BSK_4H_VEGFRII: BioMAP Diversity Plus: 4H Assay for Vascular endothelial growth factor receptor 2 (VEGFR2) Biomarker Activity (AID 2283031); settings: primary human endothelial cells (HUVEC); actives raise or lower the signal;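 for AC50: cell-surface VEGFR2 protein level quantified by ELISA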
Method in brief: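 Primary human umbilical vein endothelial cells in the BioMAP 4H system were dosed with test chemical, and 24 h later VEGFRII was measured by ELISA. Activity was fitted bidirectionally against DMSO as negative control and baseline.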

[3] = read-out: Vascular cell adhesion molecule 1 (VCAM1), VCAM1 (gene 7412); assay: BSK_4H_VCAM1: BioMAP Diversity Plus: 4H Assay for Vascular cell adhesion molecule 1 (VCAM1) Biomarker Activity (AID 2283033); settings: primary human endothelial cells (HUVEC); actives raise or lower the signal
Method in brief: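 HUVEC, 24 h post-dose; VCAM-1 by ELISA. Bidirectional curve fit vs DMSO baseline. Parallel SRB total-protein stain (0.1% SRB after 10% TCA fixation, 560 nm) for cytotoxicity.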

[4] = read-out: Interferon-gamma inducible Protein 10 (IP10), CXCL10 (gene 3627); assay: BSK_BE3C_IP10: BioMAP Diversity Plus: BE3C Assay for Interferon-gamma inducible Protein 10 (IP10) Biomarker Activity (AID 2283034); settings: primary human bronchial epithelial cells; actives raise or lower the signal
Method in brief: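 ELISA readout of IP-10 in BE3C system: primary human bronchial epithelial cells, 24 h post-dosing; bidirectional curve fit vs DMSO baseline.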

[5] = read-out: Monokine induced gamma interferon (MIG), CXCL9 (gene 4283); assay: BSK_BE3C_MIG: BioMAP Diversity Plus: BE3C Assay for Monokine induced gamma interferon (MIG) Biomarker Activity (AID 2283035); settings: primary human bronchial epithelial cells; actives raise or lower the signal
Method in brief: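 hu bronchial epithelial 1° cells, 24 h cpd; MIG by ELISA; bidirectional fit, DMSO = baseline.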

[6] = read-out: urokinase plasminogen activator (uPA), PLAU (gene 5328); assay: BSK_BE3C_uPA: BioMAP Diversity Plus: BE3C Assay for urokinase plasminogen activator (uPA) Biomarker Activity (AID 2283038); settings: primary human bronchial epithelial cells; actives raise or lower the signal
Method in brief: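 Human primary bronchial epithelial cells were exposed to chemical for 24 h, then uPA levels were measured by ELISA. Responses were fitted bidirectionally against DMSO as negative control and baseline. Parallel SRB staining of total protein gauged overt cytotoxicity.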

[7] = read-out: Urokinase-type plasminogen activator receptor (uPAR), PLAUR (gene 5329); assay: BSK_BE3C_uPAR: BioMAP Diversity Plus: BE3C Assay for Urokinase-type plasminogen activator receptor (uPAR) Biomarker Activity (AID 2283039); settings: primary human bronchial epithelial cells; actives raise or lower the signal
Method in brief: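 ELISA readout of uPAR on human lung primary bronchial epithelial cells, 24 h post-dosing. Bidirectional curve fit relative to DMSO vehicle baseline; gain or loss of signal both scored.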

[8] = read-out: Interleukin-6 (IL6), IL6 (gene 3569); assay: BSK_CASM3C_IL6: BioMAP Diversity Plus: CASM3C Assay for Interleukin-6 (IL6) Biomarker Activity for (AID 2283040); settings: primary human coronary artery smooth muscle cells; actives raise or lower the signal
[9] = read-out: Interleukin-8 (IL8), CXCL8 (gene 3576); assay: BSK_CASM3C_IL8: BioMAP Diversity Plus: CASM3C Assay for Interleukin-8 (IL8) Biomarker Activity (AID 2283042); settings: primary human coronary artery smooth muscle cells; actives raise or lower the signal;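 note: IL-8 protein level quantified by ELISA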
[10] = read-out: Human Leukocyte Antigen - DR isotype (HLADR), HLA-DRA (gene 3122); assay: BSK_CASM3C_HLADR: BioMAP Diversity Plus: CASM3C Assay for Human Leukocyte Antigen - DR isotype (HLADR) Biomarker Activity (AID 2283043); settings: primary human coronary artery smooth muscle cells; actives raise or lower the signal;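 note: cell-surface HLA-DR protein level quantified by ELISA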
[11] = read-out: Macrophage colony-stimulating factor (MCSF), CSF1 (gene 1435); assay: BSK_CASM3C_MCSF: BioMAP Diversity Plus: CASM3C Assay for Macrophage colony-stimulating factor (MCSF) Biomarker Activity (AID 2283044); settings: primary human coronary artery smooth muscle cells; actives raise or lower the signal;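 note: M-CSF protein amount quantified by ELISA after 24 h exposure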
[12] = read-out: Low-density lipoprotein receptor (LDLR), LDLR (gene 3949); assay: BSK_CASM3C_LDLR: BioMAP Diversity Plus: CASM3C Assay for Low-density lipoprotein receptor (LDLR) Biomarker Activity (AID 2283045); settings: primary human coronary artery smooth muscle cells; actives raise or lower the signal;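 note: LDLR protein level on the cell surface quantified by ELISA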
[13] = read-out: Monocyte Chemoattractant Protein-1 (MCP1), CCL2 (gene 6347); assay: BSK_CASM3C_MCP1: BioMAP Diversity Plus: CASM3C Assay for Monocyte Chemoattractant Protein-1 (MCP1) Biomarker Activity (AID 2283046); settings: primary human coronary artery smooth muscle cells; actives raise or lower the signal;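 note: MCP-1 level quantified by ELISA 24 h after dosing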
[14] = BSK_CASM3C_Proliferation: Cell Proliferation Assessment in the BioMAP Diversity Plus: CASM3C Assay (AID 2283047); settings: primary human coronary artery smooth muscle cells;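 note: sulforhodamine B total protein stain as relative cell number at 560 nm; sub-confluent cells exposed 48 h before staining; fitted both ways against DMSO so gain or loss of cell number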
[15] = read-out: Monokine induced gamma interferon (MIG), CXCL9 (gene 4283); assay: BSK_CASM3C_MIG: BioMAP Diversity Plus: CASM3C Assay for Monokine induced gamma interferon (MIG) Biomarker Activity (AID 2283048); settings: primary human coronary artery smooth muscle cells; actives raise or lower the signal
[16] = read-out: serum amyloid A (SAA), SAA1 (gene 6288); assay: BSK_CASM3C_SAA: BioMAP Diversity Plus: CASM3C Assay for serum amyloid A (SAA) Biomarker Activity (AID 2283049); settings: primary human coronary artery smooth muscle cells; actives raise or lower the signal;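 note: SAA protein level quantified by ELISA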
[17] = read-out: Transforming growth factor beta 1 (TGFb1), TGFB1 (gene 7040); assay: BSK_BE3C_TGFb1: BioMAP Diversity Plus: BE3C Assay for Transforming growth factor beta 1 (TGFb1) Biomarker Activity (AID 2283036); settings: primary human bronchial epithelial cells; actives raise or lower the signal
Method in brief: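 Read-out: ELISA for TGF-b1 in primary human bronchial epithelial cultures, 24 h post-dose. Bidirectional curve fitting vs DMSO control; gain or loss of signal both scored.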

[18] = read-out: Human Leukocyte Antigen - DR isotype (HLADR), HLA-DRA (gene 3122); assay: BSK_BE3C_HLADR: BioMAP Diversity Plus: BE3C Assay for Human Leukocyte Antigen - DR isotype (HLADR) Biomarker Activity (AID 2283032); settings: primary human bronchial epithelial cells; actives raise or lower the signal
Method in brief: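 Primary human bronchial epithelial cells (BE3C); 24 h chemical exposure; HLA-DR by ELISA; bidirectional curve fit vs DMSO baseline.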

[19] = read-out: Plasminogen activator inhibitor-1 (PAI1), SERPINE1 (gene 5054); assay: BSK_BE3C_PAI1: BioMAP Diversity Plus: BE3C Assay for Plasminogen activator inhibitor-1 (PAI1) Biomarker Activity (AID 2283037); settings: primary human bronchial epithelial cells; actives raise or lower the signal
Method in brief: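 ELISA read-out of PAI-1 from human bronchial epithelial primary cells, 24 h post-dosing; bidirectional curve fit vs DMSO baseline, gain or loss of signal scored.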

Measured: AC50

OCC(F)(OC(F)(F)C(F)(OC(F)(F)C(F)(F)C(F)(F)F)C(F)(F)F)C(F)(F)F (configuration not stated)
active: [3] 2.41 µM | [4] 4.78 µM
inactive: [1] | [2] | [3] | [4] | [5] | [6] | [7] | [8] | [9] | [10] | [11] | [12] | [13] | [14] | [15] | [16]

c1ccc2c(c1)-c1ccc3ccc4cccc5cc-2c1c3c45
inactive: [2] | [4] | [5] | [17] | [6] | [7] | [8] | [9] | [10] | [11] | [12] | [13] | [14] | [15] | [16]
active: [1] 10 µM | [3] 3.53 µM

CCOC(=O)C=Cc1ccccc1
inactive: [1] | [2] | [3] | [4] | [5] | [17] | [6] | [7] | [8] | [9] | [10] | [11] | [12] | [13] | [14] | [15] | [16]

c1ccc(Sc2ccccc2)cc1
active: [1] 32.7 µM | [18] 29.9 µM | [3] 31.3 µM | [4] 30.1 µM | [17] 20 µM | [6] 25.6 µM | [10] 20 µM | [11] 14.9 µM | [16] 20 µM
inactive: [2] | [5] | [7] | [8] | [9] | [12] | [13] | [14] | [15]

CC(=O)OC(C)(C)C1CC=C(C)CC1 (configuration not stated)
active: [1] 30.8 µM | [2] 31.6 µM | [3] 35 µM | [4] 31.5 µM | [10] 31.5 µM | [11] 35.3 µM | [13] 32.6 µM | [14] 29.6 µM
inactive: [5] | [17] | [19] | [6] | [7] | [8] | [9] | [12] | [15] | [16]

CC1=CC(C)C(C=O)C(C)C1 (configuration not stated) (tested in a mixture with another compound)
inactive: [1] | [2] | [3] | [4] | [5] | [17] | [6] | [7] | [8] | [9] | [10] | [11] | [12] | [13] | [14] | [15] | [16]

CC/C(=C(\c1ccccc1)c1ccc(OCCN(C)C)cc1)c1ccccc1
active: [1] 5.66 µM and 7.14 µM | [2] 4.71 µM | [3] 8.4 µM and 8.08 µM | [4] 10.3 µM and 9.01 µM | [5] 12.1 µM and 11.1 µM | [17] 9.23 µM and 20 µM | [6] 9.63 µM and 7.45 µM | [7] 8.83 µM and 6.66 µM | [8] 27.3 µM and 32.2 µM | [9] 30.9 µM and 15.7 µM | [10] 28.8 µM and 9.17 µM | [11] 21 µM and 15.7 µM | [12] 31.8 µM and 34.2 µM | [13] 27.4 µM and 25.9 µM | [14] 12.7 µM and 6.94 µM | [15] 31.5 µM and 32 µM | [16] 28.1 µM and 11.7 µM
inactive: [2]

C=C1CC/C=C(\C)CC[C@@H]2[C@@H]1CC2(C)C
active: [1] 33.2 µM | [2] 29.1 µM | [3] 29.8 µM | [4] 28.6 µM
inactive: [18] | [5] | [17] | [6] | [7] | [8] | [9] | [10] | [11] | [12] | [13] | [14] | [15] | [16]

CCOC(=O)CCCCCCCCC(=O)OCC
inactive: [1] | [2] | [3] | [4] | [5] | [17] | [6] | [7] | [8] | [9] | [10] | [11] | [12] | [13] | [14] | [15] | [16]

CCCO[Si](OCCC)(OCCC)OCCC
inactive: [1] | [2] | [18] | [3] | [4] | [5] | [6] | [7] | [8] | [9] | [10] | [11] | [12] | [13] | [14] | [15] | [16]

COc1ccccc1NC(=O)CC(C)=O
inactive: [1] | [2] | [3] | [4] | [5] | [17] | [6] | [7] | [8] | [9] | [10] | [11] | [12] | [13] | [14] | [15] | [16]
